Results filed as inconclusive are left out. Activity calls are given as the source filed them. Rule for the calls: active = hit-call score of the fitted dose curve at least 0.9, where 1 is the maximum; inconclusive = response in the unintended direction; inactive = score below 0.9.
Key:
[1] = biological target: Histone deacetylase 3 (Homo sapiens) (UniProt O15379); test: NVS_ENZ_hHDAC3: NovaScreen (NVS) Enzymatic Assay for human Histone Deacetylase 3 (HDAC3) (AID 2283163)
How it was run: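 Recombinant human HDAC3 with fluorescent substrate, 1 h after dosing; product separated from substrate by electrophoretic mobility shift and read by fluorescence. Primary screen at 25 uM in duplicate; actives (e.g. ≥30% inhibition) retested in concentration-response up to 50 uM.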

[2] = biological target: human Ephrin type-A Receptor 1 (EphA1), EPHA1 (gene 2041) (UniProt P21709); test: NVS_ENZ_hEphA1: NovaScreen (NVS) Enzymatic Assay for human Ephrin type-A Receptor 1 (EphA1) (AID 2283158);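 note: activity is signal loss versus DMSO meaning EphA1 kinase inhibition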
How it was run: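 Cell-free kinase activity with recombinant protein, 1 hour after dosing; product separated by electrophoretic mobility shift, fluorescence read. Primary screen at 25 uM in duplicate; hits run as concentration-response up to 50 uM, relative to DMSO.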

[3] = biological target: human Esterase Plasma (ES), BCHE (gene 590) (UniProt P06276); test: NVS_ENZ_hES: NovaScreen (NVS) Enzymatic Assay for human Esterase Plasma (ES) (AID 2283157)
How it was run: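 Chemicals were added to plasma-extracted human enzyme in a cell-free format, and activity was read colorimetrically after 0.25 hour. Activity loss was referenced to DMSO; concentration-response top dose was 50 uM.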

[4] = biological target: Glycogen synthase kinase-3 beta (Homo sapiens) (UniProt P49841); test: NVS_ENZ_hGSK3b: NovaScreen (NVS) Enzymatic Assay for human Glycogen Synthase Kinase-3 beta (GSK3b) (AID 2283165)
How it was run: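 Recombinant enzyme with specific fluorescent substrate, 1 h, product separated by electrophoretic mobility shift. Primary duplicate screen at 25 uM; actives (e.g. 30% inhibition) followed in singleton concentration-response to 50 uM. Signal loss fitted versus DMSO.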

[5] = biological target: human Colony Stimulating Factor 1 Receptor (CSF1R), CSF1R (gene 1436) (UniProt P07333); test: NVS_ENZ_hCSF1R: NovaScreen (NVS) Enzymatic Assay for human Colony Stimulating Factor 1 Receptor (CSF1R) (AID 2283150)
How it was run: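 Cell-free recombinant human CSF1R kinase with fluorescent substrate, product separated by electrophoretic mobility shift; read 1 h after dosing. Primary screen at 25 uM in duplicate, actives then in concentration-response up to 50 uM, relative to DMSO.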

[6] = biological target: human c-Jun N-terminal Kinases (JNK2), MAPK9 (gene 5601) (UniProt P45984); test: NVS_ENZ_hJNK2: NovaScreen (NVS) Enzymatic Assay for human c-Jun N-terminal Kinases (JNK2) (AID 2283171)
How it was run: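 Cell-free recombinant human JNK2 activity assay; fluorescent substrate and product separated by electrophoretic mobility shift, read 1 h after dosing. Primary duplicate screen at 25 uM; actives run in concentration-response up to 50 uM, relative to DMSO.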

[7] = biological target: human Dual Specificity Protein Phosphatase 3 (DUSP3), DUSP3 (gene 1845) (UniProt P51452); test: NVS_ENZ_hDUSP3: NovaScreen (NVS) Enzymatic Assay for human Dual Specificity Protein Phosphatase 3 (DUSP3) (AID 2283152);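 note: phosphatase activity of recombinant human DUSP3 on a fluorogenic substrate without cells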
Experimental: NVS_ENZ_hDUSP3 is a biochemical, single-readout assay that uses extracted gene-proteins in a cell-free assay. Measurements were taken 0 hour after chemical dosing in a 96-well plate.NVS_ENZ_hDUSP3 is one of one assay component(s) measured or calculated from the NVS_ENZ_hDUSP3 assay. It is designed to make measurements of enzyme activity, a form of enzyme reporter, as detected with fluorescence intensity signals by Fluorescence technology.Data from the assay component NVS_ENZ_hDUSP3 was analyzed into 1 assay endpoint. This assay endpoint, NVS_ENZ_hDUSP3, was analyzed in the positive analysis fitting direction relative to DMSO as the negative control and baseline of activity. Using a type of enzyme reporter, loss-of-signal activity can be used to understand changes in the enzymatic activity as they relate to the gene DUSP3. Furthermore, this assay endpoint can be referred to as a primary readout, because this assay has produced multiple assay endpoints where this one serves a enzymatic activity function. To generalize the intended target to other relatable targets, this assay endpoint is annotated to the phosphatase intended target family, where the subfamily is dual-specific phosphatase.
Binding assays used specific radioligands (tritiated, iodinated) with non-radioactive competitive displacement ligands in agonist or antagonist protocols (as indicated) and various reference compounds and inhibitors to titrate specific binding to receptors and transporters. Most enzyme assays (CYPs, kinases, phosphatases, proteases, HDACs) used recombinant protein and specific substrates (fluorescence mostly, some colorimetric and radioactive) and inhibitors, followed by a biochemical separation of substrate and product. All assays for the biochemical HTS were initially run in duplicate at a single concentration (10 uM for CYP450 assays and 25 uM for all others). […] Each assay was run with positive and negative controls, and concurrent controls on every plate. The follow-up (secondary) screen tested active chemical-pairs in concentration series, as well as a few additional assays not tested in the primary screen, some selected negative inactives, and several cases re-run in the concentration series for confirmatory purposes.

[8] = biological target: human Elastase, ELANE (gene 1991) (UniProt P08246); test: NVS_ENZ_hElastase: NovaScreen (NVS) Enzymatic Assay for human Elastase (AID 2283153)
How it was run: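 Cell-free elastase from human neutrophils, 1.5 h after dosing, activity read by absorbance. Primary screen in duplicate at 25 uM; hits (e.g., 30% inhibition) rerun in singleton concentration-response up to 50 uM, fitted versus DMSO.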

[9] = biological target: human FYN Proto-Oncogene, Src family Tyrosine Kinase (Fyn), FYN (gene 2534) (UniProt P06241); test: NVS_ENZ_hFyn: NovaScreen (NVS) Enzymatic Assay for human FYN Proto-Oncogene, Src family Tyrosine Kinase (Fyn) (AID 2283161)
How it was run: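 Recombinant enzyme with fluorescent substrate, product separated by electrophoretic mobility shift; read 1 h after dosing. Duplicate 25 uM single-point screen, actives retested in concentration series; loss of signal vs DMSO.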

[10] = biological target: human Janus Kinase 2 (Jak2), JAK2 (gene 3717) (UniProt O60674); test: NVS_ENZ_hJak2: NovaScreen (NVS) Enzymatic Assay for human Janus Kinase 2 (Jak2) (AID 2283169)
How it was run: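 Cell-free recombinant human JAK2 enzyme activity assay, fluorescence/electrophoretic mobility shift read 1 h after dosing. Screened in duplicate at 25 uM, then concentration-response up to 50 uM; activity as signal loss relative to DMSO.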

Sequence of human Ephrin type-A Receptor 1 (EphA1), EPHA1 (gene 2041) (P21709 whole entry, looked up): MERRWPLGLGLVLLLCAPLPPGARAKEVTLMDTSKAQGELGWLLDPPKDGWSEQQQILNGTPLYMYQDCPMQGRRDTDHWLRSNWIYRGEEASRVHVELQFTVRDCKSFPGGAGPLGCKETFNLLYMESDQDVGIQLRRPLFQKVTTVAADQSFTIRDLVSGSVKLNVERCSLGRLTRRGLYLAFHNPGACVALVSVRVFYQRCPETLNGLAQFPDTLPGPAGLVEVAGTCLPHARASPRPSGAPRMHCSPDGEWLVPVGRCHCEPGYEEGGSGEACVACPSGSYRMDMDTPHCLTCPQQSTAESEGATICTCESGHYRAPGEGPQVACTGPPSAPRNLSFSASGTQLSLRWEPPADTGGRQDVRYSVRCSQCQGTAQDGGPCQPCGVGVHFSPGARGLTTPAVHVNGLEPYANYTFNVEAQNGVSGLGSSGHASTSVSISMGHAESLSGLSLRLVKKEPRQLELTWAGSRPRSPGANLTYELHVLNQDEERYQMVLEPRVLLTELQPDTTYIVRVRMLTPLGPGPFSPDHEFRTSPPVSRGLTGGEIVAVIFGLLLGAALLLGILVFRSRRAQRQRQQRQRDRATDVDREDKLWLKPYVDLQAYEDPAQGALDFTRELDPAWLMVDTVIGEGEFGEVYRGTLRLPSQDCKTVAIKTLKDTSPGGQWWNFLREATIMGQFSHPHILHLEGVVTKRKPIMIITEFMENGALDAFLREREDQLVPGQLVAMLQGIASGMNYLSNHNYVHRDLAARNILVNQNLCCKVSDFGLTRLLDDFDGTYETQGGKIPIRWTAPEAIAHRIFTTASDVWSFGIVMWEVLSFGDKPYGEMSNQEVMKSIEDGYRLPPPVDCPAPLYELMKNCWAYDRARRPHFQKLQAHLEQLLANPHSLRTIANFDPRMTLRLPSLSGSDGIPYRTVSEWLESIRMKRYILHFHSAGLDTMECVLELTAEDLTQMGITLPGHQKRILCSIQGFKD
Sequence of Glycogen synthase kinase-3 beta (Homo sapiens) (P49841 whole entry, looked up): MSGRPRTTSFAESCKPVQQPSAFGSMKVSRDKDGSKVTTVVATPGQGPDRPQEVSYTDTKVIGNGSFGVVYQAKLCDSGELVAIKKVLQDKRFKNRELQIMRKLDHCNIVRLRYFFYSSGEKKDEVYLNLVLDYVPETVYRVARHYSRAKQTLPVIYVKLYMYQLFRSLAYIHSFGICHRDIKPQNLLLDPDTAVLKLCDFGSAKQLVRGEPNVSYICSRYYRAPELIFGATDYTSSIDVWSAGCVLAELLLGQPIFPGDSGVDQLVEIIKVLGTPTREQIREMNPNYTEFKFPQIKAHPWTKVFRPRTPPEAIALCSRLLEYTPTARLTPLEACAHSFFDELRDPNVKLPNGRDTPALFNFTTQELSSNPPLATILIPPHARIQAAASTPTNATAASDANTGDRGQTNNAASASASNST
Sequence of human Esterase Plasma (ES), BCHE (gene 590) (P06276 whole entry, looked up): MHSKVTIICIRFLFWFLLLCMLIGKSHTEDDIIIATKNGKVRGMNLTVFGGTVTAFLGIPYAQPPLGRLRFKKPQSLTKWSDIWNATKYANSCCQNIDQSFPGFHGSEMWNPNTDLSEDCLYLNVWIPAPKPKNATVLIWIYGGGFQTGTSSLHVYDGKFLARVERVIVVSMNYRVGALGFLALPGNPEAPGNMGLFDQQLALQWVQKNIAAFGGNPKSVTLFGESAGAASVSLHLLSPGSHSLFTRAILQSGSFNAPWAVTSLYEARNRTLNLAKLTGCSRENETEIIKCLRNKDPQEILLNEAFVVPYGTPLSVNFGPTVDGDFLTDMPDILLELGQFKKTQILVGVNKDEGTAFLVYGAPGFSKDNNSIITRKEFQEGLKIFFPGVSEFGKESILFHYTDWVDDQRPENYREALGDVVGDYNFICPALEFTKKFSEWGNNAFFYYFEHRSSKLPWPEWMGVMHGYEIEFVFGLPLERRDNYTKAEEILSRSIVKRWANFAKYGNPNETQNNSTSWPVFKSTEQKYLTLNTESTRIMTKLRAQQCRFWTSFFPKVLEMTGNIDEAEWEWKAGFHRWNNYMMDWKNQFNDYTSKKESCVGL
Sequence of human Dual Specificity Protein Phosphatase 3 (DUSP3), DUSP3 (gene 1845) (P51452 whole entry, looked up): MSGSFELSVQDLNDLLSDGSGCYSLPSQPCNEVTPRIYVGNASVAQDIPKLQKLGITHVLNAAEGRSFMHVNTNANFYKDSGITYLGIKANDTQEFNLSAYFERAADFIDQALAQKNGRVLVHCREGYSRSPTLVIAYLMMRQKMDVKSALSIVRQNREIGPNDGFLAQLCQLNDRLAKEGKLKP
Sequence of Histone deacetylase 3 (Homo sapiens) (O15379 whole entry, looked up): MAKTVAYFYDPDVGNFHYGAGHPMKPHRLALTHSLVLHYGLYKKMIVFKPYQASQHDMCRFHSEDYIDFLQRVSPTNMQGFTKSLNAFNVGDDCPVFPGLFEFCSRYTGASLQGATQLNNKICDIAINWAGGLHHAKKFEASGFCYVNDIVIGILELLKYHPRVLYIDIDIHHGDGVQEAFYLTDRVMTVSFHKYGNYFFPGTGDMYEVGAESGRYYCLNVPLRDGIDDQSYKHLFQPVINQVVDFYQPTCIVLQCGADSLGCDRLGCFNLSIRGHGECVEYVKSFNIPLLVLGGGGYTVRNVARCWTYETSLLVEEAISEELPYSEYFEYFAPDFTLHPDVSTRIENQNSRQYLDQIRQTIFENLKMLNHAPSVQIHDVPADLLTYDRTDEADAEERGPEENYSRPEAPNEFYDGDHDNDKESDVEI
Sequence of human Colony Stimulating Factor 1 Receptor (CSF1R), CSF1R (gene 1436) (P07333 whole entry, looked up): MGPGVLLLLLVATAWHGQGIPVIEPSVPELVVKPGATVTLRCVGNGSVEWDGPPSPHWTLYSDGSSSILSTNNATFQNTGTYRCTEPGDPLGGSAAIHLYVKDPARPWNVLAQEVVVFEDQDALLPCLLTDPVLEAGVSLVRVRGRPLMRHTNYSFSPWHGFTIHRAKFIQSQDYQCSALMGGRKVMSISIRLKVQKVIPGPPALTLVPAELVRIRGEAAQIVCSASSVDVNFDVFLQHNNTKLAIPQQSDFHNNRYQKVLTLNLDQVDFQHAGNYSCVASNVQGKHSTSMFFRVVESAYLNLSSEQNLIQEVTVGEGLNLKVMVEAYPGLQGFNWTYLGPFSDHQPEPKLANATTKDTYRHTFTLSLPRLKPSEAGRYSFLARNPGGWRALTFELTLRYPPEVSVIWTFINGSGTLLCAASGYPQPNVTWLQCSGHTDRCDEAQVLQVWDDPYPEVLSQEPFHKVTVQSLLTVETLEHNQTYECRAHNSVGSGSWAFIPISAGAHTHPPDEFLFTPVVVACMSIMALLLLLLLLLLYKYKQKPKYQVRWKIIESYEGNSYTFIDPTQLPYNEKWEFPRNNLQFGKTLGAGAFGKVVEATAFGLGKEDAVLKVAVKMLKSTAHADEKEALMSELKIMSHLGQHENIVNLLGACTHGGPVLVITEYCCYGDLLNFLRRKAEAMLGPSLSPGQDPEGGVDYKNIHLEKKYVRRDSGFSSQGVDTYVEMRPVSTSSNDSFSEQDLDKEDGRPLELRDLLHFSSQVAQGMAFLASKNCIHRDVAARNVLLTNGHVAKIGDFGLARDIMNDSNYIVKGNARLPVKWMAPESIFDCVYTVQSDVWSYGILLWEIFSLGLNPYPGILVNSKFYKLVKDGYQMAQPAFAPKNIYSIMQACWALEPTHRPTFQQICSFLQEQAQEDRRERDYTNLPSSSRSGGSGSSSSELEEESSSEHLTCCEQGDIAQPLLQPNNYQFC
Sequence of human c-Jun N-terminal Kinases (JNK2), MAPK9 (gene 5601) (P45984 whole entry, looked up): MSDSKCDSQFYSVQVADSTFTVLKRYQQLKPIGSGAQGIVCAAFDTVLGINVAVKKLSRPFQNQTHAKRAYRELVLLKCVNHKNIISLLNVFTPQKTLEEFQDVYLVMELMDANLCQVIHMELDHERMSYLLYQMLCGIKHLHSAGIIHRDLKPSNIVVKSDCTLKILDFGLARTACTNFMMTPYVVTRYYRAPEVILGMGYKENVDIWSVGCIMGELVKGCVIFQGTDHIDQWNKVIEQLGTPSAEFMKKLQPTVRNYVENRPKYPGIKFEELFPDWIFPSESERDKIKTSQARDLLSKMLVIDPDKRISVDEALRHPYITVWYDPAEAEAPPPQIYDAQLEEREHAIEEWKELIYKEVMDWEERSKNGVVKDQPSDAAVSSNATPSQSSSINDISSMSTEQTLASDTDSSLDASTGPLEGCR
Sequence of human Elastase, ELANE (gene 1991) (P08246 whole entry, looked up): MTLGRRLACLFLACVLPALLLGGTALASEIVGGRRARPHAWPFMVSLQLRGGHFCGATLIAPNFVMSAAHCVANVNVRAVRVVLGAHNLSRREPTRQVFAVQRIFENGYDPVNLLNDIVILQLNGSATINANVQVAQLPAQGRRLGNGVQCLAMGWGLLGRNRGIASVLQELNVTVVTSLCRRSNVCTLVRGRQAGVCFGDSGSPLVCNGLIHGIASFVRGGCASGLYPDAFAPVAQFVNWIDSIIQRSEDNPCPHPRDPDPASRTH
Sequence of human FYN Proto-Oncogene, Src family Tyrosine Kinase (Fyn), FYN (gene 2534) (P06241 whole entry, looked up): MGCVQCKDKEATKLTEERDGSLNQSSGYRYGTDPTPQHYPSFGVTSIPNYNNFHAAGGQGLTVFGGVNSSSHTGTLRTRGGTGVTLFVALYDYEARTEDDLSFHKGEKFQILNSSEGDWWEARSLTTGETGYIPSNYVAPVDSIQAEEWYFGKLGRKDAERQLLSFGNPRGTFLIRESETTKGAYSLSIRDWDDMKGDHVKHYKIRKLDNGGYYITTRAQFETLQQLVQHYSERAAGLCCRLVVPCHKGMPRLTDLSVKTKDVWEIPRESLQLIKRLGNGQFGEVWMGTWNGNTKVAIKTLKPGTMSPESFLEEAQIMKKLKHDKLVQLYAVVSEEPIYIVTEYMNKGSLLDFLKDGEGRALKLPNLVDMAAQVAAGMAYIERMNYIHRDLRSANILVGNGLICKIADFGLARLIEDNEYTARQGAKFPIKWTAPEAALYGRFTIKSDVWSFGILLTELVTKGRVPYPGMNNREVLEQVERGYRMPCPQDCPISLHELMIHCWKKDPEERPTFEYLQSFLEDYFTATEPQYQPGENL

CCC(C)c1ccccc1O (stereo not drawn)
outcome [1]: inactive

CC(C)(C)c1ccc(O)c(O)c1
outcome [2]: inactive

O=C(CCCN1CCC(O)(c2ccc(Cl)cc2)CC1)c1ccc(F)cc1
AC50 [3]: 6.15 µM (active)

N=C(N)c1ccc(OCCCCCOc2ccc(C(=N)N)cc2)cc1
AC50 [3]: 6.56 µM (active)

CN(C)CCOC(c1ccccc1)c1ccccc1
AC50 [3]: 11.4 µM (active)

CCCCCCCCCCCC
outcome [2]: inactive

CCCCC=O
outcome [4]: inactive

CCCCCCCCCCCCOS(=O)(=O)O
AC50 [5]: 29.1 µM (active)
outcome [2]: inactive
outcome [1]: inactive
AC50 [6]: 37.5 µM (active)

O=C(c1ccccc1)c1ccccc1
outcome [4]: inactive

CC1=NN(c2ccccc2)C(=O)C1
outcome [2]: inactive

CS(=O)(=O)c1ccc([C@@H](CC2CCCC2)C(=O)Nc2cnccn2)cc1Cl
AC50 [7]: 6.36 µM (active)

CCCCCCCCCCCCCCCC(=O)OC
AC50 [7]: 6.25 µM (active)

Cc1[nH]nc2c1N=C(c1ccccc1Cl)c1cc([N+](=O)[O-])ccc1N2
AC50 [5]: 0.00229 µM (active)
AC50 [7]: 16.9 µM (active)
AC50 [8]: 4.93 µM (active)
AC50 [2]: 8.96 µM (active)
outcome [9]: inactive
AC50 [4]: 0.00229 µM (active)
AC50 [10]: 0.00328 µM (active)
AC50 [6]: 35.8 µM (active)

Cc1ccc(C(=O)c2ccccc2)cc1
outcome [2]: inactive

CCCCCCCCCCCCCCCCCC[N+](C)(C)Cc1ccccc1
AC50 [7]: 4.54 µM (active)
outcome [2]: inactive

CCCCc1oc2ccccc2c1C(=O)c1cc(I)c(OCCN(CC)CC)c(I)c1
outcome [3]: inactive

O=C(NO)c1ccccc1
outcome [2]: inactive

— PubChem BioAssay (EPA / NIEHS)
